Tau fibril ThT = tau fibrillization inhibition (ThT binding). recombinant tau K18 P301L, heparin-induced fibrillization, ThT fluorescence. Potency, µM (highest dose often 57.4 µM), hits mostly inhibitors. 270,000 tested, 2.1% active. AID 1460; further: nearly all actives have a fitted effect of over 55% in size
Target sequence (P10636 561-689 P618L limits assumed): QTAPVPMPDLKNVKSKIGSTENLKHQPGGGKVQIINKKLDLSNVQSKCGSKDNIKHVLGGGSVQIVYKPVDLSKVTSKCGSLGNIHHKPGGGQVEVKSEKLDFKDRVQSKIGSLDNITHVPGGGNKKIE
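In this qHTS, human K18 P301L tau is incubated with compound and heparin for 6 hr at 37 C, and Thioflavin T fluorescence then reports fibril load.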
RORgamma inh = inhibitors of mouse ROR gamma transcriptional activity; P51450; Drosophila S2 Gal4-RORgamma UAS-luciferase reporter, 20 h; Potency, µM (titrated, usually from 53.6 µM), hits mostly inhibitors; 310,000 tested, 5.4% active; AID 2551; further: nearly all actives have a fitted effect of over 60% in size
Target sequence (P51450 whole entry, looked up, the tested form may be a part): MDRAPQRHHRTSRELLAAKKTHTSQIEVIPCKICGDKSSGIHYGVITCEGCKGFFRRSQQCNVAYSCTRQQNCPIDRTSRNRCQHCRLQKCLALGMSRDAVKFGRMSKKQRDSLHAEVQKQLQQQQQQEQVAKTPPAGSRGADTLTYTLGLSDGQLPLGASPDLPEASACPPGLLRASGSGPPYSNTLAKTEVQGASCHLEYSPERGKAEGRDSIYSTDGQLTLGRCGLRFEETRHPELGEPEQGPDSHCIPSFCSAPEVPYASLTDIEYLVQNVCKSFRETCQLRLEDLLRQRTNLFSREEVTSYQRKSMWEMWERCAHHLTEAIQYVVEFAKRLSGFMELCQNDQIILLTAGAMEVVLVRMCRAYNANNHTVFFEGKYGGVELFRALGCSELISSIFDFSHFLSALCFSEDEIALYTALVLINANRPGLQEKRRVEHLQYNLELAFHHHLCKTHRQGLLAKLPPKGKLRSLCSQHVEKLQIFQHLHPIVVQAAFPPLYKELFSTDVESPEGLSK
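A Gal4/UAS one-hybrid system in insect cells: metallothionein-promoter Gal4–ROR gamma fusion plus Photinus luciferase reporter. Copper sulfate 700 uM final, 20 hr ambient incubation, luminescent detection after 10 min with reagent.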
Tau fluor cs = counter-screen for tau fibril formation inhibitors; 280,000 tested, 0.93% active; Potency, µM (highest dose often 57.7 µM); tau K18 P301L (four-repeat tau fragment) Alexa594 fluorescence, heparin fibrillization; further: nearly all actives have a fitted effect of over 55% in size
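Human K18 P301L tau (15 uM unlabeled plus 0.24 uM Alexa 594-labeled, final) in 100 mM sodium acetate pH 7 was mixed with compound and 20 uM heparin and incubated 6 hr at 37 C.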
Gal4-VP16 FLuc = counter-screen for ROR gamma inhibitors: Gal4-VP16 reporter. Drosophila S2 Gal4-VP16 UAS-luciferase, luminescence, 20 h. Potency, µM (series often up to 53.6 µM), actives largely listed as inhibitors. 310,000 tested, 3.5% active;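 further: Gal4-VP16 expression switched on by copper sulfate through the metallothionein promoter; nearly all actives have a fitted effect of over 50% in size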
Tau fibril FP = inhibitors of human tau fibril formation; K18 P301L tau heparin fibrillization, Alexa594 FP, 6 h; Potency, µM (titrated, usually from 57.7 µM), most hits filed as inhibitors; 280,000 tested, 0.39% active; AID 1468; further: nearly all actives have a fitted effect of over 55% in size
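Compound effects on tau fibrillization are measured by Alexa 594 fluorescence polarization (ex 555, em 632 nm). K18 P301L tau is used at 15 uM with 0.24 uM labeled tracer, and 20 uM heparin induces aggregation over 6 hr at 37 C.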
Large screens that a line does not name were inactive; [ ] = another dose, or the depositor's remark. Rows were chosen to be rich in hits. Some 7.3% of all compounds tested hit in one or more screens of this group. The call rests on the fitted dose curve; in most records, active means well fitted curve in the direction sought with a large enough effect; inconclusive means small, poorly fitted or top-dose-only effect, or another doubt; inactive means no such curve, though single readings can be large; an effect the other way counts as inactive or inconclusive.

N[C@@H](CCC(=O)N[C@H](CSN=O)C(=O)NCC(=O)O)C(=O)O	Tau fibril ThT inconclusive, Tau fibril FP inconclusive (no result: RORgamma inh, Gal4-VP16 FLuc)
COc1cc(-c2nc3cnccn3c2Nc2ccc3c(c2)OCCO3)ccc1O	Tau fibril ThT inconclusive, Tau fluor cs inconclusive
COCCCNC(=O)c1cnn(-c2ccccc2Cl)c1C1CCN(C(=O)OC(C)(C)C)CC1	none (no result: RORgamma inh, Gal4-VP16 FLuc)
COc1cccc(Nc2ncc3nc(C)c(=O)n(Cc4cccs4)c3n2)c1	none (no result: Tau fibril ThT, Tau fluor cs, Tau fibril FP)
CN1CCN(c2nc3ccccn3c(=O)c2C=C(C#N)C#N)CC1	none (no result: Tau fibril ThT, Tau fluor cs, Tau fibril FP)
Cc1ccc(/C=C2/SC(=S)N(c3ccc(S(=O)(=O)Nc4nccs4)cc3)C2=O)cc1	RORgamma inh 5.6µM, Tau fluor cs inconclusive, Gal4-VP16 FLuc 0.79µM (no result: Tau fibril ThT)
CSCC[C@H](NC(=O)Cc1c(C)c2c(cc(C)c3c(C)coc32)oc1=O)C(=O)O	none (no result: Tau fibril ThT, Tau fluor cs, Tau fibril FP)
O=C(NNC(=S)Nc1ccccc1C(F)(F)F)C1CC1	RORgamma inh 20µM
CC(C)OC(=O)CC1C(=O)NCCN1C(=S)NC(=O)c1cccs1 (configuration not stated)	RORgamma inh 2.5µM, Gal4-VP16 FLuc 11µM
CCOC(=O)N/N=C/C=C/c1ccccc1	Gal4-VP16 FLuc inconclusive
FC(F)Oc1ccc(NC(=S)N2CCc3ccccc32)cc1	RORgamma inh 8.91µM
O=c1c(O)c(-c2ccccc2)oc2cc(O)ccc12	Tau fibril ThT inconclusive, Tau fluor cs inconclusive
Cc1cc(NNC(=O)Nc2cccc(Cl)c2)nc2c1c(C)nn2C	RORgamma inh inconclusive, Gal4-VP16 FLuc 11.2µM (no result: Tau fibril ThT)
Cc1cccc2c1-c1sc(C(=O)NCc3ccc(Cl)cc3)cc1CO2	none (no result: RORgamma inh, Gal4-VP16 FLuc)
Cn1cc(/C=N/NC(=O)c2ccc(C#N)cc2F)c2ccccc21	Tau fibril ThT inconclusive, RORgamma inh 5µM, Tau fluor cs inconclusive, Gal4-VP16 FLuc inconclusive
CN(C)S(=O)(=O)c1cccc(NC(=O)COC(=O)c2cc(-c3cccc(Br)c3)nc3ccccc23)c1	Tau fluor cs inconclusive, Tau fibril FP 13µM
COc1ccc(/C=C2\CCCC3C2=NC(=S)NC3c2ccc(OC)cc2)cc1 (configuration not stated)	RORgamma inh 6.3µM, Gal4-VP16 FLuc 13µM
N#CCCn1cc(/C=N/O)c(-c2ccccc2)n1	none
Cc1ccc(-c2oc3ccccc3c(=O)c2O)cc1	RORgamma inh 4µM, Gal4-VP16 FLuc 13µM
Nc1ccc2c(c1)OC1(CCCC1)O2	Tau fibril ThT 12.6µM, Tau fluor cs inconclusive
CCOC(=O)N1CCC(N(CCN(C)C)C(=S)Nc2ccc(Oc3ccccc3)cc2)CC1	Tau fibril ThT inconclusive, RORgamma inh 11µM, Tau fibril FP inconclusive
Nc1nnnn1CC(=O)N/N=C/c1cc([N+](=O)[O-])ccc1O	none
O=C(O)C(c1ccccc1)N1C(=O)/C(=C\c2ccc(O)c(O)c2)SC1=S (configuration not stated)	none (no result: Tau fibril ThT, Tau fluor cs, Tau fibril FP)
CCc1nnc(NC(=O)CSc2nc3c([nH]c4ccccc43)c(=O)n2-c2ccc(Cl)cc2)s1	none (no result: RORgamma inh, Gal4-VP16 FLuc)
O=C(Nc1nccs1)c1sc2cc(Cl)ccc2c1Cl	Tau fibril ThT inconclusive, RORgamma inh 0.501µM, Gal4-VP16 FLuc 2.82µM, Tau fibril FP inconclusive
Cc1ccc(C)c(Cn2c(=O)n(Cc3ccc4c(c3)OCO4)c(=O)c3oc4ccccc4c32)c1	none (no result: RORgamma inh, Gal4-VP16 FLuc)
CC(=C/c1ccco1)/C=N/N1CCN(c2ccccc2)CC1	Tau fibril ThT 14.1µM
Cc1oc(-c2nc3ccccc3n2C)cc1C(=O)c1ccccc1	Tau fibril ThT inconclusive, RORgamma inh 11µM, Gal4-VP16 FLuc inconclusive, Tau fibril FP inconclusive
CC1(c2ccncc2)Nc2ccccc2-c2nc3ccccc3n21 (configuration not stated)	none (no result: Gal4-VP16 FLuc)
Cc1cnc(NC(=O)c2sc3ccccc3c2Cl)s1	Tau fibril ThT inconclusive, RORgamma inh 2µM, Gal4-VP16 FLuc 5.01µM
O=C(N/N=C/C=C\c1ccccc1[N+](=O)[O-])c1ccncc1	RORgamma inh 10µM, Gal4-VP16 FLuc inconclusive
O=[N+]([O-])c1ccc(CN2CCN(c3nc4ccccc4s3)CC2)cc1	none (no result: Tau fibril ThT, Tau fluor cs, Tau fibril FP)
CCOc1ccc(-c2nnc(SCC(=O)Nc3ccc4c(c3)c3ccccc3n4CC)n2N)cc1	Tau fibril ThT inconclusive, RORgamma inh inconclusive, Tau fluor cs inconclusive, Gal4-VP16 FLuc 22.4µM, Tau fibril FP inconclusive
O=C(c1ccccc1)n1nc(-c2ccc(Cl)cc2)nc1NCc1ccco1	none (no result: RORgamma inh, Gal4-VP16 FLuc)
Cc1nc2cc(-c3ccc(Cl)cc3)nn2c(NCCN(C)C)c1C	RORgamma inh 1.26µM, Gal4-VP16 FLuc 5.62µM
CC(=O)Nc1ccc(N2C(C(C)=O)=NN(c3ccc(Cl)cc3)C2c2sccc2C)cc1 (configuration not stated)	Tau fibril ThT inconclusive, RORgamma inh inconclusive, Tau fluor cs 28µM[quencher], Gal4-VP16 FLuc inconclusive
COc1cc2c(cc1OC)C(c1cc(OC)c(O)c(OC)c1)CC(=O)N2 (configuration not stated)	none (no result: RORgamma inh, Gal4-VP16 FLuc)
O=C(N/N=C/C(Cl)=C/c1ccc([N+](=O)[O-])cc1)C(=O)Nc1ccc(C(=O)O)cc1	Tau fibril ThT 3.5µM
COc1cc(/C=C2\SC(=S)N(C(C(=O)O)c3ccccc3)C2=O)ccc1O (configuration not stated)	Tau fibril ThT 7.08µM
COC(=O)/C(C#N)=C/c1ccc(-c2ccc(S(N)(=O)=O)cc2)o1	none
CC(=O)Nc1ccc(C2=NN(c3ccccc3)C(c3cccs3)C2)cc1 (configuration not stated)	Tau fluor cs 8.9µM[quencher], Gal4-VP16 FLuc inconclusive, Tau fibril FP inconclusive
O=S(=O)(NCCc1nnc2ccc(SCc3cccc(Cl)c3)nn12)c1ccccc1	Tau fibril ThT inconclusive (no result: RORgamma inh, Gal4-VP16 FLuc)
CCN1CCOC(=O)C1CC(=O)Nc1cc(C)cc(C)c1 (configuration not stated)	Tau fibril ThT inconclusive (no result: RORgamma inh, Gal4-VP16 FLuc)
NC(=O)C1CCN(C(=O)c2ccc3c(=O)n(Cc4ccco4)c(SCc4ccc([N+](=O)[O-])cc4)nc3c2)CC1	none (no result: Tau fibril ThT, Tau fluor cs, Tau fibril FP)
COc1ccccc1NC(=O)CSc1nnc(NC(=O)C2CC2)s1	none (no result: Tau fibril ThT, Tau fluor cs, Tau fibril FP)
CCOc1ccc(NC(=O)CCC(=O)N/N=C(\C)c2cccs2)cc1	none (no result: Tau fibril ThT, Tau fluor cs, Tau fibril FP)
CCN(CC)C(C)CN1c2ccccc2Sc2ccccc21 (configuration not stated)	Tau fibril ThT inconclusive, RORgamma inh inconclusive, Tau fluor cs 20µM[quencher]
COc1ccc(NC(=O)CN(c2ccccc2OC)S(C)(=O)=O)c(OC)c1	none (no result: RORgamma inh, Gal4-VP16 FLuc)

Screening results (PubChem BioAssay)
